Reference: PubChem BioAssay
Several values for one entry are separate records, joined by “and”; a condition that tells them apart may be missing. Identical values can stand only once. Activity calls are given as the source filed them. Unless noted, no rule for the calls is given here.

Assays:
[1] = compounds altering circadian rhythm period length – cell-based, LOPAC library, luminescence reporter (AID 2774); conditions: circadian reporter cells, at 7 µM, actives lie on both sides;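 also: values are relative to mean of DMSO wells on each plate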
[2] = system: Hepatitis C virus NS3 helicase; test: blockers of NS3h binding to ssDNA – biochemical, fluorescence polarization, LOPAC1280 library, primary screen (AID 687035; in the data active = inhibition above about 37%); conditions: Purified HCV NS3 helicase, Cy5-dT15 ssDNA binding fluorescence polarization; stronger effect = higher value; concentration not given here
[3] = compounds altering Cy5-DNA-NS3h complex signal – biochemical, LOPAC1280, artefact control for HCV NS3 helicase inhibitor project (AID 687037); conditions: Cy5-DNA-NS3h complex fluorescence interference counterscreen
[4] = system: Aerobactin synthetase IucA (Klebsiella pneumoniae); test: inhibition of K. pneumoniae IucA enzyme – biochemical, Tocris library, absorbance (AID 1345561); conditions: purified IucA enzyme assay, absorbance (OD) read-out; stronger effect = lower value;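 tested at 8 µM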;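 also: 100% = enzyme without compound and 0% = no enzyme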
[5] = viability loss with induced miR-34 in A549 – imaging, A549 dox-inducible miR-34, nuclei and caspase counts, primary screen (AID 1347080;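 active = compounds whose cell count with miR-34 switched on is under 0.7 times the count with it off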); conditions: A549 miR-34 inducible, Hoechst nuclei count, 48 h
[6] = blockers of cellular phospholipid synthesis – cell-based, LOPAC library, screen 4, primary screen (AID 1347384); conditions: animal cells, phospholipid biosynthesis inhibition screen; at 10 µM
[7] = galactose survival enhancers in mitochondrial complex I cybrids – cell-based, galactose medium, ATP luminescence, primary screen (AID 1645843;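 active = z-score of at least 1.8 in each of two replicates, scored against plate mean and spread of sample wells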;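 also: positive z means more ATP and so rescue of galactose-driven cybrid death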); conditions: complex I mutant cybrid cells, 72 h, stronger effect = higher value
[8] = stronger effect = lower value, cell number ratio, induced over uninduced
[9] = measured here: relative caspase fold change +Dox/-Dox
[10] = measured here: total cells with miR-34 induction, stronger effect = lower value
[11] = measured here: total cells without miR-34 induction

Row | SMILES | period change [1] | inhibition [2] | fluorescence ratio (interference) [3] | remaining activity [4] | fold change [5, 8] | fold change [5, 9] | cell count [5, 10] | cell count [5, 11] | outcome [6] | z-score [7]
1 | CC(=O)NNC(=O)N1Cc2ccccc2Oc2ccc(Cl)cc21 | -0.025 h (inactive) | -1% (inactive) | 1 (inactive) | 100% (inactive) | 0.965 (inactive) and 0.956 (inactive) | 0.954 and 0.9 | 10200 and 8650 | 10600 and 9060 | inactive | 1.17 (inactive) and 0.635 (inactive)
2 | CC1CCN(CC[C@H]2CCCN2S(=O)(=O)c2cccc(O)c2)CC1 | 0.055 h (inactive) | -3% (inactive) | 1 (inactive) | 106% (inactive) | 0.975 (inactive) and 0.908 (inactive) | 1.72 and 0.97 | 9460 and 8490 | 9700 and 9350 | inactive | -0.155 (inactive) and -0.32 (inactive)
3 | C=CCN1CCc2cc(O)c(O)cc2C(c2ccccc2)C1 (stereo not given) | 0.045 h (inactive) | -4% (inactive) | 0.9 (inactive) | 113% (inactive) | 0.956 (inactive) and 0.974 (inactive) | 1.26 and 0.531 | 10300 and 8820 | 10700 and 9060 | inactive | -1.29 (inactive) and -0.785 (inactive)
4 | N[C@H](C(=O)O)c1cc(O)cc(O)c1 | 0.11 h (inactive) | -1% (inactive) | 1.1 (inactive) | 115% (inactive) | 1.01 (inactive) and 0.963 (inactive) | 1.04 and 0.77 | 10300 and 8780 | 10200 and 9120 | inactive | 0.215 (inactive) and -0.05 (inactive)
5 | CC1CCN=C(N)S1 (stereo not given) | -0.02 h (inactive) | -2% (inactive) | 1 (inactive) | 103% (inactive) | 1.02 (inactive) and 0.923 (inactive) | 1.68 and 0.753 | 9440 and 8650 | 9270 and 9380 | inactive | 0.31 (inactive) and 1.27 (inactive)
6 | N=C(N)SCCc1cnc[nH]1 | 0.045 h (inactive) | -3% (inactive) | 1 (inactive) | 120% (inactive) | 0.923 (inactive) and 0.986 (inactive) | 1.08 and 0.938 | 8720 and 7870 | 9460 and 7980 | inactive | 0.08 (inactive) and 0.435 (inactive)
7 | Nc1ncnc2c1ncn2C1CCCO1 (stereo not given) | -0.01 h (inactive) | -1% (inactive) | 1 (inactive) | 110% (inactive) | 0.951 (inactive) and 0.846 (inactive) and 0.927 (inactive) | 1.64 and 1.08 and 0.781 | 9560 and 5440 and 8660 | 10100 and 6440 and 9350 | inactive | 0.435 (inactive) and -0.32 (inactive)
8 | CC(C)NC[C@H](O)COc1cccc2[nH]ccc12 | 0.125 h (inactive) | -2% (inactive) | 1 (inactive) | 102% (inactive) | 0.97 (inactive) and 0.927 (inactive) | 1.45 and 1.12 | 9970 and 8970 | 10300 and 9670 | inactive | -0.095 (inactive) and -0.03 (inactive)
9 | CCCCCCN(CCCCCC)C(=O)Cc1c(-c2ccc(F)cc2)[nH]c2ccccc12 | -0.08 h (inactive) | 1% (inactive) | 1 (inactive) | 100% (inactive) | 1.29 (inactive) and 0.933 (inactive) | 1.15 and 0.997 | 5020 and 4030 | 3880 and 4320 | inactive | -1.04 (inactive) and -1.23 (inactive)
10 | Cc1ccc(O)c(N=Nc2ccccc2)n1 | -0.01 h (inactive) | 1% (inactive) | 0.9 (inactive) | 110% (inactive) | 0.956 (inactive) and 0.932 (inactive) | 0.751 and 0.659 | 10100 and 8850 | 10500 and 9490 | inactive | 1.16 (inactive) and 0.96 (inactive)
11 | Clc1ccc(N2CCN(Cc3c[nH]c4ncccc34)CC2)cc1 | 0.105 h (inactive) | 12% (inactive) | 1 (inactive) | 95.2% (inactive) | 1.07 (inactive) and 0.896 (inactive) | 0.721 and 0.794 | 9090 and 6380 | 8470 and 7120 | inactive | -0.965 (inactive) and -1.05 (inactive)
12 | COc1ccccc1N1CCN(CCCCN2C(=O)c3ccccc3C2=O)CC1 | 0.18 h (inactive) | -3% (inactive) | 1 (inactive) | 97.1% (inactive) | 1.11 (inactive) and 0.969 (inactive) | 1.56 and 0.971 | 9310 and 9300 | 8410 and 9600 | inactive | -0.155 (inactive) and -0.92 (inactive)
13 | O=C(OCCN1CCOCC1)C1(c2ccccc2)CCCCC1 | -0.085 h (inactive) | -2% (inactive) | 1 (inactive) | 124% (inactive) | 1.05 (inactive) and 1.02 (inactive) | 1.06 and 0.742 | 10700 and 8020 | 10200 and 7840 | inactive | -0.08 (inactive) and -0.97 (inactive)
14 | Cn1cc(C(=O)OCC2CCN(CCNS(C)(=O)=O)CC2)c2ccccc21 | 0.07 h (inactive) | -1% (inactive) | 1 (inactive) | 123% (inactive) | 1.06 (inactive) and 0.932 (inactive) | 1.51 and 0.946 | 9310 and 9140 | 8780 and 9810 | inactive | -0.825 (inactive) and -0.425 (inactive)
